A selection: hits, their analogues and other compounds. The true share with any hit is near 13%.
Shiga inhibitor: blocks Shiga toxin action in Vero cells; Vero cells, Shiga toxin protein synthesis inhibition reporter; inhibition, % at 38.7 µM; 290,000 compounds, 9.2% hits; AID 2315; in the data active means inhibition mostly above about 28%, no sharp cut-off; inactive means mostly below about 43%
CHX counter: affects cycloheximide protein synthesis inhibition readout, counter-screen; 300,000 compounds, 12% hits; cell reporter, cycloheximide protein synthesis inhibition counterscreen; max response, %; in the data active means max response mostly above about 13%, no sharp cut-off; inactive means mostly below about 14%; further: read at 38.3 µM for the half of the compounds with a filed dose
Marburg entry inh: inhibitors of Marburg virus binding or cell entry | Marburg virus pseudotyped entry inhibition, cell reporter | Potency, µM (top dose mostly 37.8 µM), actives largely listed as inhibitors | 300,000 compounds, 1.8% hits; calls by dose curve; tested in HEK293 cells
FMDV inh: antivirals against foot and mouth disease virus; FMDV antiviral cell-based qHTS; Potency, µM (highest dose often 57.9 µM), usual class: inhibitors; 410,000 compounds, 1.2% hits; AID 1159524; calls by dose curve; tested in HEK293T cells; further: read-out not given here; nearly all actives have a fitted effect of over 45% in size
LASV entry inh: inhibitors of Lassa virus binding or cell entry | Lassa virus pseudotype entry inhibition, cell reporter | Potency, µM (titrated, usually from 37.9 µM), actives largely listed as inhibitors | 300,000 compounds, 1.2% hits; calls by dose curve; tested in HEK293 cells; further: nearly all actives have a fitted effect of over 50% in size
HCV inhibitor: HCV inhibition. Huh7.5.1 HCVcc-Cre infection, luciferase reporter, 44 h. Potency, µM (doses to about 41.8 µM), usual class: inhibitors. AID 651820. 340,000 compounds, 3.4% hits; active means well fitted inhibition curve with a large enough effect; inconclusive means small, poorly fitted or top-dose-only effect, or another doubt; inactive means no such curve, though single readings can be large or run the other way
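Cells seeded at 1,000/well and cultured 4 h, then compounds added followed by HCVcc-Cre virus (~0.5 moi). After 44 h further culture, luciferase substrate was added, plates held 15 min at room temperature, and luminescence read for 15 sec.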
A number is an active result; . = inactive; ? = inconclusive; / = no result given; + = active, no number; ! = a repeat was not active; [ ] = another dose, or the depositor's remark.

SMILES	Shiga inhibitor	CHX counter	Marburg entry inh	FMDV inh	LASV entry inh	HCV inhibitor
COc1ccc(C(=O)Nc2nnc([C@@H]3C[C@H](O)[C@@H](CO)O3)s2)cc1	/	/	/	.	/	/
CN(c1ccccc1)S(=O)(=O)c1ccc(NC(=O)c2ccc(F)cc2)cc1	/	/	18µM	?	?	?
ClC1(Cl)CC1CSc1nnc(-c2ccncc2)o1 (stereo unspecified)	.	19.3	/	.	/	.
O=C(O)Cc1sc(Nc2ccccc2)nc1-c1ccc(Cl)cc1	119.5	42.4	.	.	.	.
COc1cccc(NC(=O)CSc2nnc(-c3cccs3)o2)c1	/	/	?	.	.	/
O=[N+]([O-])c1ccc(C2=NCCO2)cc1	74	39	/	.	/	.
CCCSc1nc2c(cnn2-c2ccccc2)c(=O)[nH]1	.	.	/	.	/	.
O=C(N/N=C1\CCCc2ccccc21)c1ccccc1Cl	63	36	.	.	.	.
CCNC(=S)Nc1cc(-c2ccc(Cl)cc2)[nH]n1	.	24	.	.	.	?
CCOC(=O)c1nc(C)nc(Sc2n[nH]c(-c3cc(Cl)cc(Cl)c3)n2)c1C	.	.	.	.	.	.
O=C(N/N=C/c1ccc(O)c(O)c1O)/C(=C/c1ccc([N+](=O)[O-])cc1)NC(=O)c1ccccc1	.	.	.	.	.	6.3µM
CCOC(=O)c1cn(-c2ccccc2)nc1-c1ccncc1	.	.	.	.	.	10µM
O=c1cc(-c2ccncc2)oc2ccccc12	.	.	?	.	.	?
COc1ccc(-c2nc(CNS(=O)(=O)c3ccc(Br)cc3)cs2)cc1	/	/	.	.	.	/
COCCNC(=O)CSc1nnc2c(Cl)cc(Cl)cn12	.	.	.	.	.	.
O=C(NNC(=O)c1cc(-c2ccccc2)nn1-c1ccccc1)c1ccccc1	.	8.5	?	.	.	.
CCCc1nc(NCc2ccccn2)c2nnn(Cc3ccccc3F)c2n1	.	.	.	25.1µM	.	?
c1cc(CNc2ccc(N3CCOCC3)cc2)ccn1	48.7	32.8	.	?	.	.
O=C(O)c1ccccn1	/	/	/	.	/	.
CC1(C)CC(=NOC(=O)c2ccccc2)CC(C)(C)N1	.	.	.	.	.	.
CCNc1nc(NC(C)(C)C)nc(N2CCCC2)n1	.	.	3.2µM	.	?	?
CCC(C(=O)OCC(=O)Nc1ccc(F)cc1)c1ccccc1 (stereo unspecified)	/	/	.	.	.	.
CS(=O)(=O)N1Cc2cc(C(=O)NCC3CCCCC3)nc(-c3cccc(-c4cccnc4)c3)c2[C@H]1CCO	/	/	/	.	/	/
Cc1oc(-c2ccc(-c3ccccc3)cc2)nc1CN(CCO)C(C)C	.	37	?	?	?	?
Cc1cc(C)nc(Nc2ccccc2F)n1	.	.	.	.	.	.
SMILES	Shiga inhibitor	CHX counter	Marburg entry inh	FMDV inh	LASV entry inh	HCV inhibitor
CC(=O)Nc1ccc(NC2=CC(=O)c3ccccc3C2=O)cc1	111	55	?	.	.	.
CCOc1ccc(N(CC(=O)Nc2ccc(C)cc2)S(C)(=O)=O)cc1	66	37	.	.	.	.
O=C(c1cnccn1)N1CCc2c([nH]c3ccccc23)C1c1cccc(Cl)c1 (stereo unspecified)	27	12	/	.	/	?
c1ccc(Oc2cccc(OCCCCN3CCCC3)c2)cc1	.	.	20.6µM	.	.	10µM
O=C(CCNc1cccc(Cl)c1)c1cccs1	57	33	.	.	.	.
O=C(COc1cccc(C(F)(F)F)c1)Nc1ccc2[nH]ncc2c1	.	.	/	.	/	.
N#Cc1ccccc1COc1ccc(/C=C/C(=O)O)cc1	.	.	?	.	?	.
COc1ccc2c(c1)CCC/C2=N\NC(=O)c1ccoc1C	+	86	?	.	?	.
Cc1nc2cc(NC(=O)Nc3ccccc3Cl)ccc2n1C	28.4	13.1	?	.	?	?
COc1cc(OC)c2ccc(=O)oc2c1C(CCN1CCCC(C)C1)c1ccc2c(c1)OCO2 (stereo unspecified)	124!	44!	/	.	/	.
COCCn1c(/C=C/c2ccccc2)nc2ccccc21	68	33	10µM	.	?	.
O=C(NC1=NCCS1)Nc1ccccc1	65.0	35.9	?	.	.	.
Cc1ccc(Nc2nc(Cl)c(C=O)s2)cc1Cl	.	23	?	.	/	?
Cc1ccccc1CS(=O)(=O)c1ncc(Cl)c(C(=O)Nc2nnc(C(C)C)s2)n1	/	/	?	20µM	?	/
O=Cc1sc(Nc2ccccc2)nc1Cl	.	18	/	.	/	?
CN(c1ccccc1)P(=O)(N1CC1)N1CC1	/	/	.	.	.	.
C/C(=N\OCC(=O)Nn1c(C)nc2ccccc2c1=O)c1ccccc1	.	.	.	.	.	.
O=c1[nH]c(-c2ccccc2)nc(CN2CCCCC2)c1O	/	/	.	.	.	.
C=CCn1c(C)nnc1SCC(=O)Nc1ccc2c(c1)OCCO2	/	/	.	.	.	.
Cc1cc(C(=O)OCC(=O)N2CC(C)OC(C)C2)c(C)n1-c1ccccc1 (stereo unspecified)	/	/	.	.	.	.
O=C(Nc1ccccn1)c1ccc(C(=O)Nc2ccccn2)cc1	.	.	/	.	/	.
Cc1ccc(NC(=O)Nc2ccc3c(c2)nc(C)n3C)cc1	53.8	33.1	11.2µM	.	?	?
O=C(COC(=O)c1n[nH]c(=O)c2ccccc12)Nc1ccccc1	/	/	.	.	?	.
CCCCCOc1ccc(C(=O)CCC(=O)N2CCCC2)cc1	51.4	22.0	.	.	?	.
COc1ccc(Nc2cc(C)nc(-n3nc(C)cc3C)n2)cc1Cl	/	/	/	.	?	/
SMILES	Shiga inhibitor	CHX counter	Marburg entry inh	FMDV inh	LASV entry inh	HCV inhibitor
Cc1cc(C)nc(Nc2nc3ccccc3o2)n1	45	27	.	.	.	.
O=C(N/N=C/c1cccc(O)c1)N/N=C/c1cccc(O)c1	55.1	28.2	?	.	?	.
O=C(NCCCCc1ccccc1)C1CC(c2cccc(F)c2)=NO1 (stereo unspecified)	.	.	/	.	/	.[8.37 µM]
CCN(CC)c1ccc(C(=O)OCC(=O)Nc2sccc2C#N)cc1	39	27	.	.	?	?
CCC(=O)N(CC)c1nc(-c2ccc(OC)cc2)cs1	84.4	60.8	?	?	.	.
Cc1ccc(C(=O)ONc2ccc(N=O)cc2)cc1	84.9	46.0	.	?	.	.
O=C(CNC(=O)c1ccc(Br)o1)NCc1ccc(Cl)cc1Cl	.	.	.	.	.	.
CSc1ccc(C2c3[nH]c4ccccc4c3CCN2C(=O)c2cc(C)n(C)n2)cc1 (stereo unspecified)	81	34	/	/	/	/
FC(F)(F)c1cc(CCN2CCNC[C@@H]2c2ccccc2)cc(C(F)(F)F)c1	/	/	/	.	/	?
C[C@H](NC(=O)[C@@H]1Cc2ccccc2CN1)C(=O)Nc1ccc2c(c1)OCO2	.	30	/	.	/	.

Assay outcomes as filed in PubChem BioAssay.
